What was measured:
Format in all cases: functional
Plasmodium falciparum [1] = assay: GSK_TCMDC: Inhibition of Plasmodium falciparum 3D7 in whole red blood cells, using parasite LDH activity as an index of growth. Test compounds present at 2uM
Plasmodium falciparum [2] = assay: GSK_TCMDC: Inhibition of Plasmodium falciparum Dd2 in whole red blood cells, using parasite LDH activity as an index of growth. Test compounds present at 2uM
HepG2 = assay: GSK_TCMDC: Percent inhibition of human HepG2 cell line. Test compounds present at 10uM.

Structure (SMILES)	Inhibition (Plasmodium falciparum [1])	Inhibition (Plasmodium falciparum [2])	Inhibition (HepG2)
Cc1noc(C)c1-c1cccc(CNCc2ccc(-c3cccc(-c4nc5cc(C(F)(F)F)ccc5[nH]4)c3)cc2)c1.O=C(O)C(F)(F)F	100%	97%	37%
CC(C)CCN1CCCN(Cc2cccc(NC(=O)c3ccc(Cl)c(Cl)c3)c2)CC1.O=C(O)C(F)(F)F	92%	13%	35%
Cc1ccc2[nH]c3c(NCCCN4CCOCC4)ncnc3c2c1	100%	9%	0%
COc1cccc(C2(c3cccc(OC)c3)N=C(N)N(CCCc3ccccc3)C2=O)c1.O=CO	98%	93%	3%
Cc1cccc2nc(-c3cccc(-c4cccc(C(=O)N5CCCCC5CN5CCC(O)C5)c4)c3)[nH]c12 (stereo not drawn)	89%	71%	19%
Cc1cc(N/N=C/c2ccc([N+](=O)[O-])cc2)c2ccc(F)cc2n1	100%	22%	0%
CCn1c(-c2nonc2N)nc2c(-c3cccc(NC(=O)NC45CC6CC(CC(C6)C4)C5)c3)ncc(OCCCN)c21.O=C(O)C(F)(F)F	94%	63%	100%
O=C(Nc1ccc(C(=O)Oc2cccc3ccccc23)cc1)N[C@@H](Cc1ccc(O)cc1)C(=O)NC1CCN(Cc2ccc(O)cc2)C1.O=C(O)C(F)(F)F (stereo partly drawn)	87%	0%	0%
O=C(NC(c1ccc(Cl)cc1)c1ccc2cccnc2c1O)c1ccccc1 (stereo not drawn)	87%	80%	44%
O=C(O)C(F)(F)F.Oc1ccc(CCCNc2nc(NCc3cccc4ccccc34)nc(NC3CCNCC3)n2)cc1	91%	0%	8%
CCc1ccc(CN2CCC(NC(=O)c3cc(-c4ccc(N(C)C)cc4)cs3)C2)cc1.O=C(O)C(F)(F)F (stereo not drawn)	90%	7%	29%
Cc1cccc(C(=O)NC(NC(=S)Nc2cc(Cl)ccc2Cl)C(Cl)(Cl)Cl)c1 (stereo not drawn)	94%	61%	0%
CN1CCN(C(C(=O)NCc2cc(Cl)cc(Cl)c2)c2ccc(Nc3cccc(C(F)(F)F)c3)cc2)CC1 (stereo not drawn)	85%	98%	49%
Cc1nc(N)nc(N)c1-c1ccc(Cl)c(Cl)c1 [METOPRINE]	95%	0%	66%
COC(=O)c1cccc(CNCc2ccc(-c3cccc(-c4nc5cc(C(F)(F)F)ccc5[nH]4)c3)cc2)c1.O=C(O)C(F)(F)F	100%	97%	5%
O=C(N[C@H]1CCN(Cc2ccc(OCCCN3CCCCC3)cc2)C1)c1ccc2ccccc2c1	97%	32%	8%

Structure (SMILES)	Inhibition (Plasmodium falciparum [1])	Inhibition (Plasmodium falciparum [2])	Inhibition (HepG2)
CCN(CC)S(=O)(=O)c1ccc(C(=O)Oc2ccccc2N(Cc2ccc(OC)cc2)C2=NS(=O)(=O)c3ccccc32)cc1	98%	63%	0%
O=S1(=O)NC2(CCN(CCc3ccc(Cl)cc3)CC2)Nc2cc(F)cc(F)c21	86%	5%	7%
Fc1ccc2[nH]c(-c3ccc(-c4cccc(CN5CCCCC5)c4)cc3)nc2c1.O=C(O)C(F)(F)F	100%	100%	10%
CCCOc1ccc(NC(=O)c2cccs2)cc1Cl	88%	86%	1%
FC(F)(F)c1ccc2[nH]c(-c3ccc(-c4ccc(CNCCc5ccncc5)cc4)cc3)nc2c1.O=C(O)C(F)(F)F	100%	100%	26%
Cc1nc(C)c(CC(=O)Nc2ccc(-c3cccc(-c4nc5cccc(C)c5[nH]4)c3)cc2)s1	100%	38%	41%
COc1ccc2oc(=O)c(C#N)c(O)c2c1	99%	0%	0%
COc1ccc(-c2ccc(NC(=O)c3cccc(Cl)c3)cc2)cc1CNC(C)C.O=C(O)C(F)(F)F	100%	88%	26%
Cc1cccc(CNc2nc(C)cc(N[C@@H](CC(C)C)C(=O)NCCOc3ccccc3)n2)c1.O=C(O)C(F)(F)F	93%	35%	15%
CC1(C)N=C(N)N=C(N)N1c1ccccc1.Cl	98%	1%	16%
CC(C)(C)CC(C)(C)c1ccc(O)c(C(=O)Nc2ccc([N+](=O)[O-])cc2)c1	97%	99%	80%
Cc1ccc(NC(=O)N2CCCN(CCCCCNC(=O)/C=C/c3ccc(Cl)c(Cl)c3)CC2)cc1C	100%	4%	62%
CC(c1cccc(S(=O)(=O)NCc2ccc(Cl)cc2Cl)c1)N1CCC(N2CCCCC2)CC1 (stereo not drawn)	100%	40%	36%
CCOc1ccc(Nc2cc(C)nc(Nc3ccc(OCC)cc3)n2)cc1	100%	49%	3%
Cc1cc(N2CCCC2)nc(Nc2ccc(NC(=O)c3ccccc3)cc2)n1	100%	65%	26%

Reference: ChEMBL document CHEMBL1157539, “Thousands of chemical starting points for antimalarial lead identification” (Nature, 2010)
